# Results from PubChem BioAssay AID504332 (National Center for Advancing Translational Sciences (NCATS), 2011).
# The whole screen tested about 350,000 compounds, of which about 31,000 (8.9%) were called active. Another 15% or so got no clear call; they are omitted. Calls come from the whole dose curve; as a rule, active = well fitted inhibition curve with a large enough effect; inconclusive = small, poorly fitted or top-dose-only effect; inactive = no such curve, though single readings can be large or run the other way. Only a selection was taken, and actives are over-represented in it overall.
# Molecular target: Histone-lysine N-methyltransferase EHMT2 (Homo sapiens) (UniProt Q96KQ7)
# Sequence (Q96KQ7 913-1193 limits assumed): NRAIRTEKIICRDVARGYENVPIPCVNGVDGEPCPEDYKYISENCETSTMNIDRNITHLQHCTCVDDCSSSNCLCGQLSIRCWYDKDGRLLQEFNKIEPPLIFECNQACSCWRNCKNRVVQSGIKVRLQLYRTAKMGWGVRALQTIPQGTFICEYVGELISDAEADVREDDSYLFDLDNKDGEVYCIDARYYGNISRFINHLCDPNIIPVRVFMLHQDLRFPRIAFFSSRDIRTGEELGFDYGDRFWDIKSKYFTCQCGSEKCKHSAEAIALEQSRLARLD
# Assay: qHTS Assay for Inhibitors of Histone Lysine Methyltransferase G9a; note: nearly all actives have a fitted effect of over 75% in size
# Settings: G9a H3K9 monomethylation, AlphaScreen, 2 h; series mostly up to 59 µM; activity, negative = inhibition: at the top concentration
# Outline: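 Readings reflect AlphaScreen signal from monomethyl-H3K9 antibody detection. HMT at 20 nM; substrate b-H3K9 500 nM; cofactor SAM 20 uM; 2 h RT reaction; compounds tested as titrations in qHTS with 15 min preincubation.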
# % is set by controls: 0 for no effect and ±100 for the full control effect; potency is the fitted concentration of half-maximal effect.
SMILES,Potency,"activity, negative = inhibition"
CC(Cc1ccccc1)C(=O)N(C)Cc1ccccc1 (stereo not drawn),–,-4.83% [at 102 µM] (inactive)
CCOc1ccc2nc(N(CCCN(C)C)C(=O)c3ccc(C(=O)c4ccccc4)cc3)sc2c1,44.7 µM (active),–
CCn1cc(C(=O)N2CC(C)CC(C)C2)c(=O)c2cc(S(=O)(=O)N3CCCC3)ccc21 (stereo not drawn),–,12.6% [at 102 µM] (inactive)
Cc1cc(C(=O)Nc2nnc(C3CC3)s2)c(C)s1,–,11.4% [at 12.7 µM] (inactive)
O=C(Nc1nnc(SCc2c(Cl)cccc2Cl)s1)C1CCCO1 (stereo not drawn),–,47.8% [at 12.7 µM] (inactive)
Cn1c(=NC(=O)CSCC(=O)N2CCCCC2)sc2ccccc21,–,8% (inactive)
CCn1c(-c2ccncc2)n[nH]c1=S,–,-114% [at 102 µM] (inactive)
Cc1cc(-c2n[nH]c(=S)n2/N=C/C(Br)=C/c2ccccc2)n[nH]1,6.31 µM (active),–
COc1cc(C(=O)Nc2ccc(OCc3cc(=O)n4cc(C)sc4n3)cc2)cc(OC)c1OC,–,-3.43% (inactive)
Cc1nn(-c2ccccc2)c2c1c(C)c(CCC(=O)NCC1CCCO1)c(=O)n2C (stereo not drawn),–,51.1% [at 102 µM] (inactive)
O=S(=O)(NCC(c1ccccc1)N1CCc2ccccc21)c1ccccc1 (stereo not drawn),15.8 µM (active),–
Cc1ccnc(NC(=O)CCC(=O)N(CC(=O)NCCc2ccccc2)Cc2cccs2)c1,–,7.27% [at 102 µM] (inactive)
COc1ccc(/C=C/C(=O)N2CCCC2)cc1OC,–,47.4% [at 102 µM] (inactive)
Nc1nc(SCc2cccc(Br)c2)n[nH]1,31.6 µM (active),–
N#Cc1ccccc1S(=O)(=O)N1CCN(Cc2c(O)ccc3ccccc23)CC1,–,-0.103% [at 2.33 µM] (inactive)
CSc1nc(=O)c2c(n1C)NC(=O)CC2c1ccccc1OC(C)C (stereo not drawn),–,6.92% (inactive)
CC(=O)c1nn(-c2ccc(OC(F)(F)F)cc2)nc1Nc1ccccc1,–,9.69% (inactive)
Cc1occc1-c1nnc(SCC(=O)NC2CCCCC2)o1,–,9.17% [at 12.7 µM] (inactive)
Cc1ccc(NC(=O)NC(C)c2c(-n3cccc3)sc(C)c2C)c(C)c1 (stereo not drawn),–,10.6% (inactive)
COc1ccc(C(=O)Oc2ccc(-c3nnco3)cc2)cc1S(=O)(=O)N1CCOCC1,50.1 µM (active),–
Cc1ccc(NC(=O)N2CCC(c3nc4c(nnn4Cc4c(F)cccc4Cl)c(=O)[nH]3)CC2)cc1,–,-23.2% [at 102 µM] (inactive)
COC(=O)c1ccc(CSc2nncn2N)cc1,–,-2.99% [at 102 µM] (inactive)
CCOc1ccc(CCNC(=O)CN2C(=O)NC3(CCc4ccccc43)C2=O)cc1OCC (stereo not drawn),–,-29.7% [at 102 µM] (inactive)
COc1ccccc1CNCc1ccc(C(=O)O)s1,–,-1.62% (inactive)

SMILES,Potency,"activity, negative = inhibition"
Cc1c(Cl)cccc1NC(=O)C1CCCN(c2ncnc3onc(C)c23)C1 (stereo not drawn),–,-4.63% (inactive)
N#Cc1cccc(CSc2ncnc(N)n2)c1,–,-30.5% [at 2.33 µM] (inactive)
CCCSc1nc2sc3c(c2c(=O)n1-c1cccc(Br)c1)CC(C)(C)OC3,–,-29.5% (inactive)
COc1ccc(Cl)cc1NC(=O)CSc1nc2ccccc2c2nc(-c3ccccc3)nn12,–,-3.83% (inactive)
COc1cc(OC)cc(C(=O)Nc2nnc(SCC(=O)NCC3CCCO3)s2)c1 (stereo not drawn),–,3.54% (inactive)
Cc1nn(CC(=O)Nc2nc3ccccc3s2)c(C)c1[N+](=O)[O-],–,11.1% [at 0.501 µM] (inactive)
CCCCOC(=O)CSc1ncnc2sc3c(c12)CCC(C)C3 (stereo not drawn),–,76.4% (inactive)
CCn1c2ccccc2c2cc(NC(=S)N3CCOCC3)ccc21,–,7.32% [at 12.7 µM] (inactive)
Cc1ccc(O)c(/C=N/NC(=O)COc2ccc3c(C)cc(=O)oc3c2)c1,–,14% [at 102 µM] (inactive)
O=C(Nc1cc(-c2nc3ccccc3o2)ccc1Cl)c1cc([N+](=O)[O-])ccc1N1CCOCC1,–,-4.37% (inactive)
Cc1cc(C(=O)OCC(=O)Nc2ccccc2Cl)c(C)o1,–,-9.85% [at 12.7 µM] (inactive)
COc1ccc(/C=C2/C(=O)N(c3ccccc3)N=C2C)c(OC)c1,20 µM (active),–
CCOCCCNC(=O)C(NC(=O)CNC(=O)c1ccccc1)c1ccc(C)cc1 (stereo not drawn),inactive,–
CCN(CC)CCOc1ccc2c(c1)C(=NNC(=O)c1ccccn1)c1cc(OCCN(CC)CC)ccc1-2,22.4 µM (active),–
Cc1cccc(C)c1NC(=O)CN(C)C(=O)CCC(=O)c1ccccc1,–,11.7% [at 2.33 µM] (inactive)
O=C(c1cn(-c2ccccc2)nc1-c1cc2ccccc2oc1=O)N1CCOCC1,–,18.3% (inactive)
Cc1cccc(-n2c(SCC(N)=O)nc3c(oc4ccccc43)c2=O)c1,–,8.13% (inactive)
O=C1c2ccccc2NC(c2ccccn2)N1NS(=O)(=O)c1ccccc1 (stereo not drawn),–,-22.8% [at 102 µM] (inactive)
COc1ccc(C(=O)OC(C)C(=O)NC2CCCC2)cc1S(=O)(=O)N1CCOCC1 (stereo not drawn),–,22.8% [at 12.7 µM] (inactive)
CCC(=O)N1CCc2cc(Br)cc(S(=O)(=O)CCC(=O)N3CCN(c4ccc(F)cc4)CC3)c21,–,8.24% (inactive)
COc1ccc(S(=O)(=O)N2CCN(CC(=O)NCC3(N4CCOCC4)CCCCC3)CC2)cc1,–,-3.79% [at 12.7 µM] (inactive)
O=C(CSCC(=O)Nc1cccc([N+](=O)[O-])c1)Nc1ccccc1,–,-22.9% (inactive)
CC(C)C(=O)Nc1nnc(SCC(=O)N2C(C)CCCC2C)s1 (stereo not drawn),79.4 µM (active),–
O=C(Nc1cccc(C(F)(F)F)c1)c1cc(Br)cc(Br)c1O,–,-37% [at 12.7 µM] (inactive)
